# SARS PLpro yeast-1: inhibitors of SARS-CoV papain-like protease in yeast; S. cerevisiae expressing SARS-CoV PLpro, growth rescue; Potency, µM (top dose mostly 32.9 µM), hits mostly activators; 330,000 tested, 0.19% active; note: nearly all actives have a fitted effect of over 55% in size
# NS1 function inh: blocks influenza NS1 protein function; Potency, µM (titrated, usually from 46.1 µM); 270,000 tested, 0.4% active; AID 2326; note: actives are rising curves; nearly all actives have a fitted effect of over 50% in size
#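 A cell-based growth assay was used: compounds that relieve NS1-induced slow growth of budding yeast raise OD600. Assay medium was yeast nitrogen base with ammonium sulphate and -URA supplement, pH 6.0, with 2% galactose.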
# AMA1 RON2 block: AMA1-RON2 (P. falciparum) interaction inhibition. AlphaScreen AMA1-biotinylated RON2 peptide binding. Potency, µM (titrated, usually from 58.2 µM), usual class: inhibitors. 360,000 tested, 0.2% active; active = well fitted inhibition curve with a large enough effect; inconclusive = small, poorly fitted or top-dose-only effect; inactive = no such curve, though single readings can be large or run the other way; note: nearly all actives have a fitted effect of over 45% in size
#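 AMA1 (3D7) with his tag at 25 nM final met compounds first, then biotinylated RON2 peptide at 25 nM; detection used donor plus acceptor beads, 10 µg/mL apiece, read by AlphaScreen after 30 min at room temperature.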
# SARS PLpro yeast-2: Rescues yeast growth by inhibiting SARS-CoV PLpro; shares compounds with SARS PLpro yeast-1; yeast expressing SARS-CoV PLpro, growth phenotype rescue; calls only; 1,000 tested, 19% active; call rule not given here
# Hits are given with their value; 0 = inactive; ? = inconclusive; - = no result shown; + = active, no number; [ ] = another dose, or the depositor's remark. Rows were chosen to be rich in hits. Some 0.65% of all compounds tested hit in one or more screens of this group. Unless noted, calls come from the whole dose curve.
SMILES,SARS PLpro yeast-1,NS1 function inh,AMA1 RON2 block,SARS PLpro yeast-2
Cc1ccc(-n2c(SCC(=O)Nc3cccc(S(=O)(=O)NC4=NCCCCC4)c3)nc3ccccc3c2=O)cc1,0,0,0,-
CC(C)C(=O)Nc1cc(-c2nc3ncccc3o2)ccc1Cl,0,0,0,-
NC(=O)OCC(O)COc1ccc(Cl)cc1 (configuration not stated),-,-,0,-
Cc1cc(C)c(NC(=O)COC(=O)C2=COCCO2)c(Cl)c1,-,-,0,-
CN(C)c1ccc(/C=N/NC(=O)CCCO)cc1,0,-,0,-
COc1ccc2cc(C(=O)C3CCCN(C(=O)Cc4c(C)noc4C)C3)ccc2c1 (configuration not stated),0,0,0,-
Cc1ccc(CNC(=O)/C=C/c2ccc(Br)o2)cc1,-,0,0,0
O=C(OCC(=O)N1CCN(c2ccccc2)CC1)c1cccc(Cl)c1,?,0,0,0
Clc1ccc(CNC23CN4CN(CN(C4)C2)C3)c(Cl)c1,?,0,0,0
C[C@]12CC[C@H](O)CC1=CC[C@H]1[C@@H]2CC[C@@]2(C)C(N(CCO)CCO)CC[C@@H]12 (some centres not stated),-,0,-,-
O=[N+]([O-])c1ccc(SCCO)nc1SCCO,0,0,0,-
Cc1ccc2c(C)c(C(=O)N3CCCCC3CO)oc2c1C (configuration not stated),0,0,0,-
O=C(Nc1ccccc1OCc1ccccc1)c1ccccc1Br,0,0,0,-
CN(C)c1nc(-c2cccnc2)nc(-c2ccccc2)c1C#N,0,0,0,-
O=C(OCC(=O)N1CCN(c2ccccc2)CC1)c1cnc(Cl)c(Cl)c1,0,0,-,-
COc1cc2[nH]c3c(=O)n(CCN4CCCCC4)cnc3c2cc1OC,?,0,0,0
NNC(=O)c1csc(CS(=O)(=O)c2ccc(Cl)cc2)n1,0,0,0,-
COc1ccc(CCNC(=O)Cn2c([N+](=O)[O-])cnc2C)cc1OC,0,0,0,-
O=C(CC[C@H]1O[C@@H](n2cnc3c(NC(=O)c4ccccc4)ncnc32)[C@H](O)[C@@H]1O)NCCCN1CCOCC1,-,-,0,-
COc1cc(CNC(C)c2ccccc2)cc(Cl)c1OCC(=O)Nc1ccccc1 (configuration not stated),0,0,0,-
CCN(CC)C(=O)Cn1cc(C(=O)C(=O)N2CCN(Cc3ccc4c(c3)OCO4)CC2)c2ccccc21,0,0,0,-
Nc1ccc(S(=O)(=O)N2CCCC2C(=O)O)cc1 (configuration not stated),0,0,0,-
Cc1cccc(OCCNc2cc(N3CCN(CCO)CC3)ccc2[N+](=O)[O-])c1,12.6µM,0,?,0
CCCCCn1c(=O)c(Cc2ccccc2)c(O)c2ccccc21,0,0,0,-
CC(C)OC(=O)c1cc2ccccc2oc1=O,?,0,0,0
SMILES,SARS PLpro yeast-1,NS1 function inh,AMA1 RON2 block,SARS PLpro yeast-2
COc1ccc2c(c1)C(c1ccccc1)NC(=O)C2 (configuration not stated),0,-,0,-
C=CCc1cccc(/C=N/NC(=O)C(C)Nc2ccc(C)cc2)c1O (configuration not stated),?,0,0,0
O=C(Nc1nc(-c2ccccn2)cs1)C1COc2ccccc2O1 (configuration not stated),?,0,0,+
Cc1ccc(S(=O)(=O)NCc2ccccc2)cc1C(=O)NCc1ccncc1,-,-,0,-
COCCNC(=O)C1(C)Cc2c(-c3ccc(N(C)C)cc3)ccnc2O1 (configuration not stated),-,-,0,-
COc1ccc(OCC(=O)Nn2c(-c3ccc(OC)cc3)nc3ccccc3c2=O)cc1,?,0,0,+
NOCC(=O)O,?,?,0,0
C=C[C@@H]1CN2CC[C@H]1CC2[C@H](O)c1ccnc2ccccc12 (some centres not stated),-,0,-,-
CCC(CC)C(=O)NCc1ccc2c(c1)cc(C)n2C,0,?,0,-
CCOC(=O)CNC(=O)COc1coc(CN2CCN(c3ccccc3F)CC2)cc1=O,0,0,0,-
O=C(CSc1cccc[n+]1[O-])Nc1cccc(Oc2ccccc2)c1,?,-,0,0
O=C(CCN1CCN(C(c2ccccc2)c2ccccc2)CC1)N/N=C/c1ccc(O)cc1,0,0,0,-
C[C@H](CO)N1C[C@H](C)[C@@H](CN(C)S(=O)(=O)c2ccccc2F)OCc2cnnn2CCCC1=O,-,-,0,-
CC(C)C(=O)Nc1ccc(C(=O)NNC(=O)c2ccco2)cc1,0,0,0,-
O=C(NCc1ccco1)c1ccc(Cl)c(S(=O)(=O)N2CCc3ccccc32)c1,?,0,0,0
COCC(O)CNc1ccccc1 (configuration not stated),?,0,0,0
CCCC(=O)Nc1ccc(C(=O)NNC(=O)c2ccco2)cc1,?,?,0,0
O=C(NC1CCCCCC1)c1ccc([N+](=O)[O-])s1,0,-,0,-
c1ccc2c(CC3NCCN3)cccc2c1,-,0,-,-
CC(C)(C)C(=O)Nc1ccc(-c2nnc3n2CCCCC3)cc1,0,0,0,-
Cc1ncc(CO)c(/C=N/Nc2ccc(C(F)(F)F)cn2)c1O,0,0,0,-
CCCc1ccc2oc(C(=O)N(C)CCn3ccnc3C)c(C)c2c1,0,0,0,-
Cc1cccc(NC(=O)Nc2c(C)n(C)n(-c3ccccc3)c2=O)c1C,0,0,0,-
O=C(Nc1cccc(S(=O)(=O)N2CCCCC2)c1)C1=NN(c2ccccc2)C(=O)CC1,0,-,0,-
COc1ccc(-c2nn(-c3ccccc3)cc2/C=N/NC(=S)NC(C)C)cc1OC,7.08µM,0,0,+
SMILES,SARS PLpro yeast-1,NS1 function inh,AMA1 RON2 block,SARS PLpro yeast-2
Fc1ccccc1C1c2cccn2CCN1C(=S)Nc1ccc(Br)cc1 (configuration not stated),0,0,0,-
COc1ccc(Cn2c(O)c(C=NCCN3CCOCC3)c(=O)[nH]c2=O)cc1,0,0,0,-
CC(CNC(=O)Cn1cnc2c(NCc3ccccc3)ncnc21)c1ccccc1 (configuration not stated),14µM,-,0,+
COc1ccc(Cn2c(O)c(/C=N/NC(=O)c3ccccc3O)c(=O)[nH]c2=O)cc1,10µM,0,0,0
CCN(CC)c1ccc(/C=N/Nc2nc3ccccc3[nH]2)c(O)c1,10µM,0,?,+
COc1cccc(N2CCN(C(=O)CN3C(=O)NC(C)(c4ccc5ccccc5c4)C3=O)CC2)c1 (configuration not stated),0,-,0,-
COc1ccc(OC)c(NC(=O)CC2Oc3ccccc3NC2=O)c1 (configuration not stated),0,0,0,-
CCN(CC)S(=O)(=O)c1ccc(C(=O)NCc2ccc3c(c2)cc(C)n3C)cc1,0,?,?,-
COc1cccc(NC(=S)NN2C(C)CCCC2C)c1 (configuration not stated),?,0,0,+
O=C(CCCCCN1C(=O)[C@@H]2Cc3ccccc3CN2C1=O)N[C@@H](Cc1ccc(O)cc1)C(=O)O,0,0,0,-
O=C(NC(c1ccc(Cl)cc1)c1cc(Cl)c2cccnc2c1O)c1cccnc1 (configuration not stated),2.5µM,0,0,0
COC(=O)c1c(NC(=O)CSc2nc3ccccc3c(=O)n2Cc2ccco2)sc(C)c1C,?,0,0,+
O=[N+]([O-])c1ccc(OCCO)c(P(=O)(c2ccccc2)c2ccccc2)c1,0,0,0,-
Cn1c(SCC(=O)NC2CCCCC2)nnc1-c1ccccc1O,0,0,0,-
O=C(Cc1cnn(-c2ccccc2)c1)c1ccc(O)c(O)c1O,?,0,0,0
CCN(CC)CCN1C(=O)C2C(C(=O)Nc3cccc(C)c3)C3C=CC2(O3)C1C(=O)NC1CCCC(C)C1C (configuration not stated),0,0,0,-
Cc1oc2cc(OCc3cnn(-c4ccccc4)c3)ccc2c(=O)c1Oc1ccccc1F,2.5µM,0,0[11.6 µM],0
O=C(N/N=C/c1c(O)n(Cc2ccccc2)c(=O)[nH]c1=O)c1ccccc1O,10µM,?,0,0

# Screening data deposited in PubChem by National Center for Advancing Translational Sciences (NCATS).
